ASM inhibitor: Inhibitors of Secretory Acid Sphingomyelinase (S-ASM): qHTS | Sphingomyelin phosphodiesterase (Homo sapiens), P17405 | placental ASM, HMU-PC fluorogenic substrate, 60 min | Potency, µM (titrated, usually from 57.5 µM), for the others: at the highest dose activity change, negative = inhibition, actives largely listed as inhibitors | 340,000 tested, 0.006% active; further: potency means the concentration at half of the fitted maximal effect
Target sequence (P17405 47-631 limits assumed): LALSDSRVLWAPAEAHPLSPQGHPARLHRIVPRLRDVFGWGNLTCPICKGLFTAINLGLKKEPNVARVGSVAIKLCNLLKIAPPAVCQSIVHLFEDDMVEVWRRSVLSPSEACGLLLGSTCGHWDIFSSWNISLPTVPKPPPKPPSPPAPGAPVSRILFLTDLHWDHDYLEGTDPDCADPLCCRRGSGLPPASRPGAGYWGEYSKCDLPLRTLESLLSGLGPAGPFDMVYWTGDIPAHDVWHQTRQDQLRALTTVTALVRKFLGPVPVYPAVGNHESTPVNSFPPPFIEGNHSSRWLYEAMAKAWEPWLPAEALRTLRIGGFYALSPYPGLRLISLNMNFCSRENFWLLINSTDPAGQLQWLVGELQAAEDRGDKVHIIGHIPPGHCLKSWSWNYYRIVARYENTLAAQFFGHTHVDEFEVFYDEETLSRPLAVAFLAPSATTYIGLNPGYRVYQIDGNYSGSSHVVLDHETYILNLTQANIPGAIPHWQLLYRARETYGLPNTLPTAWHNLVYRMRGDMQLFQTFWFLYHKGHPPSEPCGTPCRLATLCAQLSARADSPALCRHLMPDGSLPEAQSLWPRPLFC
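Fluorescence read-out (Ex 386 nm, Em 447 nm) after stopping the reaction at pH 10. Enzyme: ASM from human placenta; substrate HMU-PC0, 9 uM final; 60 min, 37 °C. Compound preincubation 10 min, ambient temperature.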
DT40 TDP1 CPT: qHTS for Inhibitors of human tyrosyl-DNA phosphodiesterase 1 (TDP1): qHTS in cells in presence of CPT; AID 686979, 2013; chicken DT40 Tdp1-/-;hTDP1 cells + 20 nM CPT, ATP luminescence, 48 h; Potency, µM (highest dose often 46.2 µM), without a hit: at the top dose activity change, negative = growth inhibition, usual class: inhibitors; 420,000 tested, 12% active; further: potency means the concentration at half of the fitted maximal effect; on the % scale 0 is the no-effect control and ±100 the full control effect; nearly all actives have a fitted effect of over 55% in size
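Chicken DT40 Tdp1-/- cells complemented with human TDP1, 400 cells/well, exposed to compounds plus 20 nM camptothecin for at least 48 h at 37 C; viability read as ATP content by CellTiter-Glo luminescence.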
DT40 TDP1 no CPT: qHTS for Inhibitors of human tyrosyl-DNA phosphodiesterase 1 (TDP1): qHTS in cells in absence of CPT; DT40 Tdp1-/- hTDP1 cells, no CPT, ATP luminescence, 48 h; Potency, µM (titrated, usually from 46.2 µM), for the others: top-dose activity change, negative = growth inhibition, most hits filed as inhibitors; 420,000 tested, 15% active; AID 686978, 2013; further: potency means the concentration at half of the fitted maximal effect; on the % scale 0 is the no-effect control and ±100 the full control effect; nearly all actives have a fitted effect of over 55% in size
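Growth of hTDP1-complemented DT40 Tdp1-knockout cells is measured by ATP luminescence after at least 48 hr compound exposure at 37 °C, with DMSO substituting for the 20 nM CPT used in the parallel screen.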
HepG2 viability: qHTS for Inhibitors of TGF-b: Cytotox Counterscreen | HepG2 CAGA-GFP viability, ATP luminescence, 18 h | Potency, µM (doses to about 46.1 µM), without a hit: top-dose activity change, negative = cytotoxicity, most hits filed as cytotoxic | 410,000 tested, 0.76% active; further: potency means the concentration at half of the fitted maximal effect
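HepG2 CAGA-GFP cells (1000/well, DMEM with 1% FBS) received compound, then TGF-beta at 500 pg/mL final, and were incubated 18 hours at 37 degrees C. Viability was read by CellTiter-Glo luminescence. Media-only wells were set as complete cell-killing and DMSO as no toxicity.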
TGFb inhibitor: qHTS for Inhibitors of TGF-b. 410,000 tested, 1.2% active. Potency, µM (highest dose often 46.1 µM), without a hit: at the highest dose activity, negative = inhibition, usual class: inhibitors. HepG2 CAGA-GFP TGF-b/SMAD3 reporter, GFP fluorescence, 18 h; TGF-beta stimulated, 500 pg/mL final; further: potency means the concentration at half of the fitted maximal effect; on the % scale 0 is the no-effect control and ±100 the full control effect; nearly all actives have a fitted effect of over 65% in size
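HEPG2 CAGA-GFP, 1000 cells/well; 2 h settle, 37 C; cpd via pin tool; TGF-b 500 pg/mL final; 18 h, 37 C; GFP imaging ex488/em500-530; %Activity normalised to -TGF-b and +DMSO controls; CRC fit, curve class.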
IL-1B inflam inh: qHTS for Inhibitors of Inflammasome Signaling: IL-1-beta AlphaLISA Primary Screen; THP-1 LPS/ATP IL-1B secretion, AlphaLISA, 16 h; hits give low values; activity change, % at 57.5 µM; 360,000 tested, 4.7% active; AID 743279, 2014; in the data active means activity change below about -50%; inconclusive means mostly about -30% to -49%; further: on the % scale 0 is the no-effect control and ±100 the full control effect
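Secreted IL-1B measured by AlphaLISA bead assay after 16 h compound exposure of THP-1 cells; compounds (final up to 57.5 uM) added 1 h before LPS (250 ng/mL) and ATP (1.25 mM) stimulation; lower signal means less secretion.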
An asterisk follows results filed as active; i = inactive; ? = inconclusive; / = not tested or not shown; [ ] = another dose, or the depositor's remark. Rows were chosen to be rich in hits. Some 19% of all compounds tested hit in one or more screens of this group. Unless noted, the call rests on the fitted dose curve; in most records, active means well fitted curve in the direction sought with a large enough effect; inconclusive means small, poorly fitted or top-dose-only effect, or another doubt; inactive means no such curve, though single readings can be large; an effect the other way counts as inactive or inconclusive.

SMILES	ASM inhibitor	DT40 TDP1 CPT	DT40 TDP1 no CPT	HepG2 viability	TGFb inhibitor	IL-1B inflam inh
CCc1ccccc1NC(=O)Cn1cc(C(=O)c2ccc(Cl)cc2)c(=O)c2ccc(C)nc21	/	1.0%	5.0%	-17.2%	-8.6%	/
CCOC(=O)c1c(NC(=O)COc2ccccc2OCC)sc2c1CC(C)(C)NC2(C)C	-5.5%	6.51µM*	5.8µM*	-83.2%	-6.3%	-105.7*
CCN(CC)CCCN1C=C2C(=O)C(C)(OC(=O)C3CCCC3)C(=O)C(c3ccccc3)=C2C=C1CCCC(=O)OC (stereo not given)	-7.7%	-8.3%	0.8%	0.0%	?	8.8
Cc1cccc(Oc2ccc(NC(=O)CCC(=O)OCC(=O)c3ccc(Br)cc3)cc2)c1C	/	13µM*	11.6µM*	-90.6%	-4.9%	/
CN(C(=O)c1ccc2c(c1)N(Cc1ccccc1F)C(=O)c1ccccc1S2(=O)=O)C1CCCCC1	/	?	23.1µM*	-15.9%	?	/
Cc1c(C(=O)NN2CCOCC2)oc2ccccc12	-3.4%	0.4%	-1.4%	-19.3%	0.0%	-13.3
O=C1C2C3C=CC(CNS(=O)(=O)c4ccccc4[N+](=O)[O-])(O3)C2C(=O)N1c1ccccc1 (stereo not given)	0.7%	?	-2.6%	4.4%	-0.9%	0.0
O=C(Nc1ccc(S(=O)(=O)N(Cc2ccccc2)c2ccccc2)cc1)c1ccc(F)cc1	/	23.1µM*	6.51µM*	-9.1%	?	/
CCCCOc1ccc(CNC(=O)Cc2ccc(NC(=O)N3CCSc4ncccc43)cc2)cc1	/	?	?	-27.2%	-15.7%	/
Cc1cc(C)cc(N2C(=O)CSC23C(=O)N(Cc2c(F)cccc2Cl)c2ccccc23)c1 (stereo not given)	/	16.4µM*	16.4µM*	-16.6%	?	/
O=C1N[C@@H](Cc2c[nH]c3ccccc23)COC(=O)[C@@H](Cc2ccc(F)cc2)C/C=C\C[C@H]1CC(=O)N(CCO)Cc1ccccc1	-28.6%	?	20.6µM*	-17.3%	?	?
Cc1ccc(C(C)C)c(OCCCN2C(=O)NC(C)(C)C2=O)c1	1.7%	3.5%	-25.0%	-26.0%	?	1.0
CCN1CCOC(=O)C1CC(=O)Nc1cc(C)ccc1OC (stereo not given)	/	5.17µM*	2.59µM*	3.3%	?	/
COc1cc(C2C(C#N)=C(N)Oc3c2ccc2ccccc32)ccc1OCC(=O)Nc1ccccc1C (stereo not given)	-6.0%	20.6µM*	25.9µM*	-1.7%	-7.8%	-2.5
Cc1ccccc1COc1ccc(-c2nnn(CC(=O)O)n2)cc1	7.6%	9.9%	-5.7%	-19.4%	-1.2%	-2.4
CCCc1cc(NCCCN(C)C)n2c(nc3ccccc32)c1C#N	i	-5.2%	?	-32.8%	15.0%	-4.8
Cc1ccc(C(C)C)c(OCCN2CCc3ccccc3C2)c1	0.0%	?	?	-1.9%	-24.6%	-5.0
Cc1ccc(NC(=O)/C=C/c2cccc(C(F)(F)F)c2)cc1	249.7%	-1.4%	?	-0.9%	7.1%	-22.6
O=C(c1ccccc1)c1ccc(OCC(O)CNCc2cccc(Cl)c2)cc1 (stereo not given)	-4.9%	?	?	11.2µM*	?	-82.2*
CC1CC(=O)N(c2ccc(C(C)C)cc2)C(=O)C1	-5.2%	7.7%	-5.8%	-13.8%	-8.4%	-1.1
Cc1ccc(NC(=O)CCC(=O)N2CCSc3ccccc32)cc1	/	16.4µM*	?	-23.8%	?	/
CCc1ccccc1NC(=O)CCNC(=O)Cn1ccc2ccccc2c1=O	2.6%	-4.9%	-16.4%	-3.6%	10.8%	13.9
O=[N+]([O-])c1ccccc1CN1CCN(Cc2ccc3ccccc3c2)CC1	0.8%	-28.3%	-10.8%	-30.8%	?	2.1
COC(=O)[C@H](C)NC(=O)Nc1cccc(Br)c1	4.7%	0.2%	-9.8%	-12.3%	-0.8%	-2.1
COc1ccc(C(CNC(=O)c2ccc(OCc3c(C)noc3C)cc2)N2CCCC2)cc1 (stereo not given)	0.8%	7.6%	17.5%	-24.3%	4.4%	-23.4
SMILES	ASM inhibitor	DT40 TDP1 CPT	DT40 TDP1 no CPT	HepG2 viability	TGFb inhibitor	IL-1B inflam inh
COc1ccc(-c2nc3ccccc3s2)cc1NC(=O)c1cc2ccccc2o1	/	-11.0%	-17.7%	-13.1%	-3.2%	/
CCN1CCN(c2nc(N)c([N+](=O)[O-])c(Nc3cccc(C)c3)n2)CC1	-5.2%	?	?	-0.7%	?	/
O=C(c1ccc2c(c1)OCCO2)N(Cc1cccnc1)c1nc2ccc(F)cc2s1	/	?	?	-21.4%	-4.5%	/
O=C(N[C@@H]1CCC(=O)N(CC[C@H](Sc2ccc(Br)cc2)c2ccccc2)CC1)OCc1ccccc1	-1.5%	25.9µM*	18.4µM*	2.7%	?	?
Cc1ccc2c(c1)N(CC(=O)NCCCc1ccccc1)C(=O)c1cccnc1O2	-0.4%	?	?	-2.9%	1.2%	-17.9
O=C(c1cc2nc(-c3ccccc3)cc(C(F)(F)F)n2n1)N1CCCC1	5.9%	-17.6%	2.6%	-9.8%	-5.5%	-28.1
CC(=O)Nc1ccc(S(=O)(=O)N(C#N)c2nc(N(C)C)nc(N(C)C)n2)cc1	-2.5%	12.3%	4.1%	-0.5%	17.5%	31.0
Cc1ccc(-c2cc(C(=O)N(C)CC(=O)Nc3ccccc3Br)c3ccccc3n2)o1	i	16.4µM*	?	-4.0%	11.5%	?
Cc1cc(SCC(=O)N/N=C/c2ccc(O)c(O)c2O)c(C)cc1Br	-15.7%	3.26µM*	4.61µM*	-7.2%	-29.4%	23.3
CC(=O)N(CCC(c1ccccc1)c1ccco1)Cc1cccs1 (stereo not given)	-2.5%	14.6µM*	?	0.1%	0.0%	-19.8
COC(=O)C12OCC34C(CC5C(C)=C(O)C(=O)CC5(C)C3C(O)C1O)OC(=O)C(OC(=O)C=C(C)C)C24 (stereo not given)	-0.5%	0.0651µM*	0.146µM*	0.0%	-53.8%	/
CCOc1ccc(N(CC)S(=O)(=O)N2CCCC(C(=O)NCCc3ccc(OC)cc3)C2)cc1 (stereo not given)	/	?	?	-2.1%	-10.2%	/
CCCCCSc1nnc2c(n1)OC(c1ccc(C)s1)N(C(C)=O)c1ccccc1-2 (stereo not given)	/	18.4µM*	8.2µM*	-64.6%	?	/
CN(CCOc1ccccc1)CC(=O)Nc1ccc(Cl)c(S(=O)(=O)N(C)C)c1	-1.1%	8.4%	?	1.5%	?	-51.4*
